Source: PubChem (several laboratories)
The list is not random: actives were taken first. Their share in the collection is about 1.8%.
MazEF act: activators of E. coli MazEF toxin-antitoxin RNase, primary screen, biochemical, fluorescence, uHTS | actives 0.32% (n = 350,000) | Endoribonuclease toxin MazF (Escherichia coli (strain K12)), P0AE70 | FAM/BHQ RNA-DNA oligo cleavage fluorescence, 5 h | activation, % at 20 µM; in the data active = activation above about 50%
Target sequence (P0AE70 whole entry, looked up): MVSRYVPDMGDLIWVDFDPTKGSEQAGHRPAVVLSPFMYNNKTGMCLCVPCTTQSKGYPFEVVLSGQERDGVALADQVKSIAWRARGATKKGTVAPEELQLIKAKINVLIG
CCHFV vOTU inh: CCHFV vOTU protease inhibitors, primary screen, biochemical, Pep-AMC substrate, fluorescence | actives 0.55% (n = 370,000) | Crimean-Congo hemorrhagic fever virus L polyprotein viral ovarian tumor (vOTU) protease … | inhibition, % at 11.5 µM; in the data active = inhibition above about 30%; note: 0% = vehicle wells with enzyme and 100% = no enzyme wells
Vc quorum ag: inducers of Vibrio cholerae quorum light production without autoinducers, primary screen, BH1578 luxS cqsA deficient, single point; V. cholerae BH1578 lux reporter, luminescence, 6 h; actives 0.16% (n = 350,000); activation, % at 18.7 µM; AID 588436, 2011; in the data active = activation mostly above about 9.7%, no sharp cut-off
Yp Topo-I inh: Yersinia pestis topoisomerase I inhibitors, primary screen, biochemical, cleavage product accumulation, plate reader, single point; Y. pestis Topo-I cleavage product accumulation; activity, % at 10 µM; actives 0.064% (n = 360,000); AID 504884, 2011; in the data active = activity above about 50%, passing the limit was not always enough
PrPC surface inh: inhibitors of human cell surface prion protein PrPC, primary screen, cell-based, TR-FRET. AID 720596, 2013. Major prion protein (Homo sapiens), P04156. TR-FRET read-out. actives 0.43% (n = 370,000). inhibition, % at 13.8 µM; in the data active = inhibition above about 24%; note: 0% = median of the test wells and 100% = reference compound wells
DUSP3 inh: VHR1 phosphatase inhibitors, primary screen, biochemical, absorbance, uHTS | inhibition, % at 13.3 µM | AID 1654, 2009 | recombinant VHR phosphatase, pNPP absorbance | actives 0.52% (n = 290,000) | Dual specificity protein phosphatase 3 (Homo sapiens), P51452; in the data active = inhibition above about 50%
Target sequence (P51452 whole entry, looked up): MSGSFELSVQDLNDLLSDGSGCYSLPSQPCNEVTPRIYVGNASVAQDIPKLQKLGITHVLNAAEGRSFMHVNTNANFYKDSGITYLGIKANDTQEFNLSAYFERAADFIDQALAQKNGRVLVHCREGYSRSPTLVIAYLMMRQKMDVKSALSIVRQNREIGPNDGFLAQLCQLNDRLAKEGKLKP
An asterisk follows results filed as active; i = inactive; / = not tested or not shown; + = active, no number.

SMILES	MazEF act	CCHFV vOTU inh	Vc quorum ag	Yp Topo-I inh	PrPC surface inh	DUSP3 inh
O=[N+]([O-])c1cc(C(F)(F)F)ccc1NCC1CCCO1 (centres undefined)	92*	-6	0	6	-4	-4
CCN1CCc2c(sc(NC(=S)NC(=O)c3ccccc3)c2C#N)C1	62*	8	-1	-7	8	40
CC(C)CN1C(=O)C[C@]2(C(=O)N(C)c3ccc(NC(=O)C(F)(F)F)cc32)C1c1ccccc1 (some centres undefined)	/	-3	/	/	7	/
O=C(CN1C(=O)COc2ccc(Cl)cc21)NCC1CCCO1 (centres undefined)	-18	-5	i	-1	5	54*
C=CCn1c(COc2ccccc2)nnc1SCC(=O)Nc1ccc(Oc2ccccc2)cc1	/	9	/	/	8	/
Cc1ccc(-c2cc3c(nn2)-c2ccccc2C3=O)cc1	16	25	0	-15	-9	21
O=C(O)c1ccc(N/N=C/c2cccc(C(F)(F)F)c2)cc1	1	21	i	-2	16	-14
C=CS(=O)(=O)c1ccc(Oc2ccc(S(=O)(=O)C=C)cc2)cc1	-4	-12	0	2	64*	3
COc1ccc(CNC(=O)C2CCCN(c3nc4ccccc4o3)C2)c(OC)c1 (centres undefined)	2	/	0	28	/	53*
Cn1c(O)c(N=Nc2ccc(F)cc2)c2ccccc21	337*	-4	-1	6	-1	32
c1ccc2c(c1)oc1c(NCCCn3ccnc3)ncnc12	8	2	i	0	-6	55*
COc1cc(/C=C2\C(=O)ON=C2c2ccccc2)cc(OC)c1OC	1	-9	+	-3	-9	5
O=C(CCc1ccccc1)N[C@H]1[C@H](OC(=O)c2cccnc2)CCC[C@@]12C(=O)N(Cc1ccccc1)c1ccccc12	/	1	/	/	10	/
Cc1cc(C(=O)OCC(=O)NC2CCCC(C)C2C)c(C)o1 (centres undefined)	5	-1	i	6	-15	/
Cc1ccc(C(=O)NS(=O)(=O)c2ccc(N=NN(C)C)cc2)cc1	2	-2	i	3	18	-10
Cc1cccc(Nc2nc(-c3ccncc3)cs2)c1	7	-2	i	-2	-5	51*
Oc1ccc(-c2cc(-c3ccc(O)cc3)nc(-c3ccccc3)n2)cc1	59*	20	1	-1	8	21
Cc1ccc(N2CC(C(=O)NC3CC3)CC2=O)cc1 (centres undefined)	5	-8	0	-2	4	53*
O=C(NC1CCCC1)c1cnn2c(C(F)(F)F)cc(-c3ccc4c(c3)OCO4)nc12	76*	/	0	3	/	-7
COc1cc(/C=C2/C(=N)N3OC(C)=CC3=NC2=O)ccc1OCCOc1ccc(C)cc1	91*	-7	-1	6	-4	23
COc1cccc(NC(=O)CNC(=O)N2CC(=O)Nc3ccccc32)c1	-7	9	-3	2	2	57*
CCOC(=O)c1ccc(NC(=O)C2(c3ccc(OC)cc3)CCOCC2)cc1	60*	-2	i	10	0	21
CC1=CC(=C(C#N)c2nc3ccccc3s2)C=C(C)N1Cc1ccco1	605*	0	0	-3	1	24
Nc1nonc1-n1nnc(C(=O)N/N=C/c2cccc(F)c2)c1CN1CCCCCC1	-1	-2	0	3	-5	/
CSc1ncccc1C(=O)N1CCN(S(=O)(=O)c2ccccc2)CC1	3	2	0	4	-6	58*
SMILES	MazEF act	CCHFV vOTU inh	Vc quorum ag	Yp Topo-I inh	PrPC surface inh	DUSP3 inh
COC(=O)CN1C(=O)S/C(=C/c2ccc(N3CCCCC3)o2)C1=O	386*	1	0	-8	0	-3
CSc1ccc(C(=O)C2CCCN(C)C2)cc1 (centres undefined)	8	13	i	1	2	53*
Cc1ccc(S(N)(=O)=O)cc1NC(=O)c1ccc2c3c(cccc13)CC2	8	8	i	2	-4	57*
O=C1/C(=C/C=C/c2ccco2)SC(=S)N1c1ccc(O)cc1	-15	4	2	-15	6	16
Cc1occc1-c1nnc(SCC(=O)Nc2ccc3ncccc3c2)n1-c1ccccc1	/	3	/	/	-10	/
CCCCSc1nc2c([nH]1)c(=S)n(C)c(=O)n2C	10	4	0	9	-1	/
C=CCN1C(=O)/C(=C2/Sc3ccc(OC)cc3N2CC)SC1=S	752*	-7	-1	-2	4	18
Cc1ccc(NC(=O)c2nc[nH]c2C(=O)NCCN(CCNC(=O)c2[nH]cnc2C(=O)Nc2ccc(C)cc2)CCNC(=O)c2[nH]cnc2C(=O)Nc2ccc(C)cc2)cc1	-214	2	i	6	-6	/
O=C(c1ccco1)N1CCN(C(=S)Nc2ccccc2C(F)(F)F)CC1	1	-1	-1	-6	6	28
CN1C(=O)C(C)(C)c2cc(S(=O)(=O)NCc3ccc(Cl)cc3)ccc21	5	24	0	-4	-2	29
Cn1c(O)c(N=NC(=O)CNC(=O)c2ccccc2)c2ccccc21	7	-10	-1	2	-28	53*
CN(C)CCOC(=O)C12CC3CC(CC(C3)C1)C2	3	5	5	-3	2	35
O=C(CCNC(=O)c1ccc(Cl)cc1)NCCC1=CCCCC1	-1	5	3	12	10	/
O=C(CCCCCN1C(=O)C2C3C=CC(C3)C2C1=O)N1CCN(c2ncccn2)CC1 (centres undefined)	/	-7	/	/	-5	/
CC1=NC(C)(C)Cc2cc(C)c(C)cc21	2	0	0	9	-1	30
OCC1(CCc2ccccc2)CCCN(C/C=C/c2ccccc2)C1 (centres undefined)	2	-7	i	5	4	57*
CCOc1ccc(N/C=C/C(=O)c2ccc(OC)cc2)c([N+](=O)[O-])c1	91*	-19	-7	-4	-7	22
CN1CCCC(C(=O)c2ccccc2)C1 (centres undefined)	7	7	i	6	-1	5
Cc1ccnc(NC(=O)CCCOc2cc(=O)n(C)c3ccccc23)c1	-13	-5	0	8	39*	28
O=[N+]([O-])c1ccc(NN=Cc2cccc(O)c2)nc1	11	15	i	-10	-26	/
COc1ccccc1/C=C/CN1CCC(Oc2ccc(C(=O)N3CCCC3)cc2)CC1	0	9	0	31	-4	53*
